Experimental data reported in PMC7862700, “An all-to-all approach to the identification of sequence-specific readers for epigenetic DNA modifications on cytosine”.

Legend:
Test in all cases: DAPPL (digital affinity profiling via proximity ligation, sequencing); 10 mM Tris-HCl pH 7.5, 50 mM NaCl, 1 mM DTT, 4% glycerol, room temperature, 30 min; GST-TFs on glutathione beads, 16-mer random dsDNA library, 0.1% formaldehyde crosslink after washing; high values mean tight binding
FLI1 = biological target: T1, FLI1 (Homo sapiens, UniProt Q01543 1-452); details: protein: recombinant; tags: N-terminal GST; dsDNA, one strand shown
T1 sequence: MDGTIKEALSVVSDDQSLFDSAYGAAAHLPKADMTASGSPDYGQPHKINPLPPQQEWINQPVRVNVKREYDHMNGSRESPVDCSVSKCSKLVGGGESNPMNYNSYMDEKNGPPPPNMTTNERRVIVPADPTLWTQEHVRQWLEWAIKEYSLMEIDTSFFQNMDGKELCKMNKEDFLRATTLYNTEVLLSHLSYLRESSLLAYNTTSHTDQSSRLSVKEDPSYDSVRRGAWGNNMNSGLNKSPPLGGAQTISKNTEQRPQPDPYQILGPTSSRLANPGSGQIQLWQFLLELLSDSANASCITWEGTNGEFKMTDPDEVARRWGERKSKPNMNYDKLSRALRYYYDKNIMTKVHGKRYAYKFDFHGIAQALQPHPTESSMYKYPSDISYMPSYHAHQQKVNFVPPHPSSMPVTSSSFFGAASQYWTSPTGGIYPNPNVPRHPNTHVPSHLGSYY
How it was run: (§1)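 In yeast, human transcription factors were expressed with a GST fusion, then pulled down on glutathione beads and given DNA barcodes. Pooled with a tag-only sample, they were exposed to 200 nmole of a 16-mer random double-stranded DNA library (Tris/NaCl/DTT/glycerol buffer, room temperature, 30 min), washed, crosslinked with 0.1% formaldehyde, proximity-ligated using BsaI/T4 ligase for 1 h at 37 °C, PCR-amplified and read on an Illumina NextSeq500. Each hexamer's frequency of reads for a factor, divided by the matching frequency for the tag-only sample, gives the binding signal.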

ELK1 = biological target: T2, ELK1 (Homo sapiens, UniProt P19419 1-428); details: protein: recombinant; tags: N-terminal GST; dsDNA, one strand shown
T2 sequence: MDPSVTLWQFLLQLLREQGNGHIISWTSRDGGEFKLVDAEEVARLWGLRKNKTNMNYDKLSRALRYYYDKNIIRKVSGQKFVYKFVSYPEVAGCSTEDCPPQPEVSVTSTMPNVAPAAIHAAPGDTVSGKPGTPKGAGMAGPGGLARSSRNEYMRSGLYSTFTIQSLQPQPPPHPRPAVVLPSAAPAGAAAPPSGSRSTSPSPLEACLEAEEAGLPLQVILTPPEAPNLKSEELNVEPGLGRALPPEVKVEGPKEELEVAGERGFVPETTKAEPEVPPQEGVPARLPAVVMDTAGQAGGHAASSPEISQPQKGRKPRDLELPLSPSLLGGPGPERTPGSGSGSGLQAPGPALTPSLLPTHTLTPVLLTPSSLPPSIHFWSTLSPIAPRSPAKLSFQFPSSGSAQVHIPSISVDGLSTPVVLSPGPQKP
How it was run: as §1

GABPA = biological target: T3, GABPA (Homo sapiens, UniProt Q06546 1-454); details: protein: recombinant; tags: N-terminal GST; dsDNA, one strand shown
T3 sequence: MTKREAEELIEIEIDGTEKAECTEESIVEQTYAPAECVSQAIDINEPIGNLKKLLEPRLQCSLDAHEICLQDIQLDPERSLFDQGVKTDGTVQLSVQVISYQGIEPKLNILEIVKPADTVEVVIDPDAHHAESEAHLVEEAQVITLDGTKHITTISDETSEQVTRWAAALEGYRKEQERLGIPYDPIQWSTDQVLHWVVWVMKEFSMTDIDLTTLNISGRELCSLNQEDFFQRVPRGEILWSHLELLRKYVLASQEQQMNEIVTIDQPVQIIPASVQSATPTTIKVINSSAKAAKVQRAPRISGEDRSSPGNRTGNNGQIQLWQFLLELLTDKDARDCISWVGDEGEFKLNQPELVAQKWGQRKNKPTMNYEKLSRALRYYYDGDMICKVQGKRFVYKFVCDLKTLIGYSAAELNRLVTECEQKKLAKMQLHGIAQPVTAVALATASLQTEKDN
How it was run: as §1

ERG = biological target: T4, ERG (Homo sapiens, UniProt P11308 1-479); details: protein: recombinant; tags: N-terminal GST; dsDNA, one strand shown
T4 sequence: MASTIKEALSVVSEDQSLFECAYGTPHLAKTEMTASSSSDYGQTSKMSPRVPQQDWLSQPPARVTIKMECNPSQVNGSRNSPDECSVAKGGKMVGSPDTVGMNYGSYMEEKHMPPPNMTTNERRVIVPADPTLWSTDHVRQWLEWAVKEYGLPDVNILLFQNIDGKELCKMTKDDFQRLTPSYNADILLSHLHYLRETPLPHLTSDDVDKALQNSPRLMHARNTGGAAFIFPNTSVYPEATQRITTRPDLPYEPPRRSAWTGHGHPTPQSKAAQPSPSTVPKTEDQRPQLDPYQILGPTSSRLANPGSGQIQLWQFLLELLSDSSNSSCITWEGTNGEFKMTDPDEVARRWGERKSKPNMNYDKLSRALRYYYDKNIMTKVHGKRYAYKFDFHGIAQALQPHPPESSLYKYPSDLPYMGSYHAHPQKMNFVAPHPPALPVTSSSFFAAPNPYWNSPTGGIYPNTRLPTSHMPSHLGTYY
How it was run: as §1

ELF1 = ELF1 (Homo sapiens, UniProt P32519 1-619); details: protein: recombinant; tags: N-terminal GST; dsDNA, one strand shown
How it was run: as §1

EHF = biological target: T5, EHF (Homo sapiens, UniProt Q9NZC4 1-300); details: protein: recombinant; tags: N-terminal GST; dsDNA, one strand shown
T5 sequence: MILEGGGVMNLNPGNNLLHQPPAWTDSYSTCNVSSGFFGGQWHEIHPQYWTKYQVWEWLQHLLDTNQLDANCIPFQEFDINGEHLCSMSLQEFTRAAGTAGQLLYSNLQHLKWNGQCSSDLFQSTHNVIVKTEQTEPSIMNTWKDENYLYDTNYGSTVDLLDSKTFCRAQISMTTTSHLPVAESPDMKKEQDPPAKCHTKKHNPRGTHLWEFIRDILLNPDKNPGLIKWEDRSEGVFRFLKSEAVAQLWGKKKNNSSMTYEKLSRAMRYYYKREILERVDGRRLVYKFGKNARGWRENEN
How it was run: as §1

SPI1 = SPI1 (Homo sapiens, UniProt P17947 1-270); details: protein: recombinant; tags: N-terminal GST; dsDNA, one strand shown
How it was run: as §1

SPIB = SPIB (Homo sapiens, UniProt Q01892 1-262); details: protein: recombinant; tags: N-terminal GST; dsDNA, one strand shown
How it was run: as §1

ELK3 = biological target: T6, ELK3 (Homo sapiens, UniProt P41970 1-407); details: protein: recombinant; tags: N-terminal GST; dsDNA, one strand shown
T6 sequence: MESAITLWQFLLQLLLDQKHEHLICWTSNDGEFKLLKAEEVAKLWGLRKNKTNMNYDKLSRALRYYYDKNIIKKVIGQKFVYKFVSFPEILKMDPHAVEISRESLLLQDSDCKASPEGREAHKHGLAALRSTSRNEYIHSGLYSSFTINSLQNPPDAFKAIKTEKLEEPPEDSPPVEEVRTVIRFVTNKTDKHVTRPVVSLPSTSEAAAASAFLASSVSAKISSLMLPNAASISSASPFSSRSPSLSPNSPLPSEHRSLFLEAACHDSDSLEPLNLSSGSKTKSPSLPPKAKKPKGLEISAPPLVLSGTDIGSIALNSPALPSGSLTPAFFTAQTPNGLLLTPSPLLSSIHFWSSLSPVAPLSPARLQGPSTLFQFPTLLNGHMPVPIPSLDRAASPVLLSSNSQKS
How it was run: as §1

FEV = biological target: T7, FEV (Homo sapiens, UniProt Q99581 1-238); details: protein: recombinant; tags: N-terminal GST; dsDNA, one strand shown
T7 sequence: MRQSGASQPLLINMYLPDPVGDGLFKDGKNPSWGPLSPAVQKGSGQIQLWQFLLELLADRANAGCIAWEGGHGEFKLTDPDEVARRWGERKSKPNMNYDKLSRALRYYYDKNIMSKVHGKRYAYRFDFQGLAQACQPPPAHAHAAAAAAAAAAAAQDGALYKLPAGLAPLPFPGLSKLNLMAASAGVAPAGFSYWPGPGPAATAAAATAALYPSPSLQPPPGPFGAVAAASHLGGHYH
How it was run: as §1

ETV5 = ETV5 (Homo sapiens, UniProt P41161 1-510); details: protein: recombinant; tags: N-terminal GST; dsDNA, one strand shown
How it was run: as §1

HSF1 = HSF1 (Homo sapiens, UniProt Q00613 1-529); details: protein: recombinant; tags: N-terminal GST; chain copies: 3; dsDNA, one strand shown
How it was run: as §1

ELF4 = ELF4 (Homo sapiens, UniProt Q99607 1-663); details: protein: recombinant; tags: N-terminal GST; dsDNA, one strand shown
How it was run: as §1

ELK4 = biological target: T8, ELK4 (Homo sapiens, UniProt P28324-2 1-405); details: protein: recombinant; tags: N-terminal GST; dsDNA, one strand shown
T8 sequence: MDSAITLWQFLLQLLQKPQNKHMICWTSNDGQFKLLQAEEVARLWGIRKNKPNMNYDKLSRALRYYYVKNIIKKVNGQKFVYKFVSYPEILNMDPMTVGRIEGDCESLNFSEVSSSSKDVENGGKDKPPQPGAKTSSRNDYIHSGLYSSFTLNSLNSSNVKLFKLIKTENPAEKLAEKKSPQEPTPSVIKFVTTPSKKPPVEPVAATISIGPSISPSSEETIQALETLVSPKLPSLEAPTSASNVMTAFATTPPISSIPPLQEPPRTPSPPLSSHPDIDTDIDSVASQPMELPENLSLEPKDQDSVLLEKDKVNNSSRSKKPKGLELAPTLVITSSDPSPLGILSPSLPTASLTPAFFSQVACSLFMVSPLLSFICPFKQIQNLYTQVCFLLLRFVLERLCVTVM
How it was run: as §1

ETV2 = biological target: T9, ETV2 (Homo sapiens, UniProt O00321 1-342); details: protein: recombinant; tags: N-terminal GST; dsDNA, one strand shown
T9 sequence: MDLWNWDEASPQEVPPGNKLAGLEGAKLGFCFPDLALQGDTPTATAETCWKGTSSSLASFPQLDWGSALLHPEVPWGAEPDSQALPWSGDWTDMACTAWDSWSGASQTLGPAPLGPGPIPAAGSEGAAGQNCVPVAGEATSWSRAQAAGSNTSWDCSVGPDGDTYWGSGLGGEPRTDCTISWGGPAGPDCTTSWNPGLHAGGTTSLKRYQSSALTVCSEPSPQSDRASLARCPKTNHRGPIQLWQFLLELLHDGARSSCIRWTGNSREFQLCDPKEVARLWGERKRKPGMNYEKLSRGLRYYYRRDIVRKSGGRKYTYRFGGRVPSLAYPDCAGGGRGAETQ
How it was run: as §1

ELF3 = biological target: T10, ELF3 (Homo sapiens, UniProt P78545 1-371); details: protein: recombinant; tags: N-terminal GST; dsDNA, one strand shown
T10 sequence: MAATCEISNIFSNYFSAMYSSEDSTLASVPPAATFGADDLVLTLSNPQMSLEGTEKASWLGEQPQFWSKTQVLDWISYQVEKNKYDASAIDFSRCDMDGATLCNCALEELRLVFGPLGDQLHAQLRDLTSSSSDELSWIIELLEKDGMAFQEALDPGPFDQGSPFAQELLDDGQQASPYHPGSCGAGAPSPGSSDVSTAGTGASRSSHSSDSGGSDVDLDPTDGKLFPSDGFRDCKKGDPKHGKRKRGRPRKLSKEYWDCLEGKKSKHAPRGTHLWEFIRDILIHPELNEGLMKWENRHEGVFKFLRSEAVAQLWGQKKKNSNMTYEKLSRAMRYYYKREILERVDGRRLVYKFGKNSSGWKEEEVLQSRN
How it was run: as §1

ETV1 = ETV1 (Homo sapiens, UniProt P50549 1-477); details: protein: recombinant; tags: N-terminal GST; dsDNA, one strand shown
How it was run: as §1

CRX = CRX (Homo sapiens, UniProt O43186 1-299); details: protein: recombinant; tags: N-terminal GST; dsDNA, one strand shown
How it was run: as §1

Chain of ETV5 (P41161 whole entry): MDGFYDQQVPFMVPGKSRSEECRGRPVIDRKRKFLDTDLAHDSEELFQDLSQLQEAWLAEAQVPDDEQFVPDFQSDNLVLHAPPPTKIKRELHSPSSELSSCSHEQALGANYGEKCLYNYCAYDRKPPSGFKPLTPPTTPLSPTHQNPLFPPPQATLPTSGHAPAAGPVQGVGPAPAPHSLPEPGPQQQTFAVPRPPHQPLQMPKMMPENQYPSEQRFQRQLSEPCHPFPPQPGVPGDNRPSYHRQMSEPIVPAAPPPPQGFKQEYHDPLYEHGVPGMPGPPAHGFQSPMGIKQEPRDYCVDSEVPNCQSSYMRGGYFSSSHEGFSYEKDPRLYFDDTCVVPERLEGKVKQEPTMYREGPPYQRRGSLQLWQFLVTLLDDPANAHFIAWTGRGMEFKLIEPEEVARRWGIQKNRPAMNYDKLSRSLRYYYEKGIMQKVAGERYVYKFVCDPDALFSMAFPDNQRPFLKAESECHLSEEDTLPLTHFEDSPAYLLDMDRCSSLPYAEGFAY
Chain of ETV1 (P50549 whole entry): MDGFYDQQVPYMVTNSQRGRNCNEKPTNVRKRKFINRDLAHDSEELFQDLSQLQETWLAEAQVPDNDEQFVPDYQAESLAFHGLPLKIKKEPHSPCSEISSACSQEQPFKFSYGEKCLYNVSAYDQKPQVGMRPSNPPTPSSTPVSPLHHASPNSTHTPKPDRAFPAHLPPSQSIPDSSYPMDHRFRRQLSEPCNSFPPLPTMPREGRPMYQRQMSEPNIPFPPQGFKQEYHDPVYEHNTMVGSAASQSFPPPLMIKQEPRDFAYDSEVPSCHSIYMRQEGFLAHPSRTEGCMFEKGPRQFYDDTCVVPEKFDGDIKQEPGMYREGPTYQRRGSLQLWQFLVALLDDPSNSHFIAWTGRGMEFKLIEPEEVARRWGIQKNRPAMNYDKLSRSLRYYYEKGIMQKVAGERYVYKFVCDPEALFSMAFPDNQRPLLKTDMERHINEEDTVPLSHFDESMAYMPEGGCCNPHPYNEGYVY
Chain of HSF1 (Q00613 whole entry): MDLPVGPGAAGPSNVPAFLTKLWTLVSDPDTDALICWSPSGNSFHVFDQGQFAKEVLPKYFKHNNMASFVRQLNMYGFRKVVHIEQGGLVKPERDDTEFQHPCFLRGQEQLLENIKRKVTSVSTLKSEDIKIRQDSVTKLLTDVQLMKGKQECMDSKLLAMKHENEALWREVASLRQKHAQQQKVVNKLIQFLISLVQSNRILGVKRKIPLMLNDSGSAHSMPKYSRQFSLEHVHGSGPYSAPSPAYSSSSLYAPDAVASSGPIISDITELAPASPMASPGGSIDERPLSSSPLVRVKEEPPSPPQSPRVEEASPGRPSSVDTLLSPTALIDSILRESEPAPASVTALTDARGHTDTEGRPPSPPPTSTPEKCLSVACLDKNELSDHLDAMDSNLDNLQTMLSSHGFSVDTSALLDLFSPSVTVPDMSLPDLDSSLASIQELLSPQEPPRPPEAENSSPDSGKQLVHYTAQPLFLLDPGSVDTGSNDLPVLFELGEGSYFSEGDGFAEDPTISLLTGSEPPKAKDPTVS
Chain of ELF4 (Q99607 whole entry): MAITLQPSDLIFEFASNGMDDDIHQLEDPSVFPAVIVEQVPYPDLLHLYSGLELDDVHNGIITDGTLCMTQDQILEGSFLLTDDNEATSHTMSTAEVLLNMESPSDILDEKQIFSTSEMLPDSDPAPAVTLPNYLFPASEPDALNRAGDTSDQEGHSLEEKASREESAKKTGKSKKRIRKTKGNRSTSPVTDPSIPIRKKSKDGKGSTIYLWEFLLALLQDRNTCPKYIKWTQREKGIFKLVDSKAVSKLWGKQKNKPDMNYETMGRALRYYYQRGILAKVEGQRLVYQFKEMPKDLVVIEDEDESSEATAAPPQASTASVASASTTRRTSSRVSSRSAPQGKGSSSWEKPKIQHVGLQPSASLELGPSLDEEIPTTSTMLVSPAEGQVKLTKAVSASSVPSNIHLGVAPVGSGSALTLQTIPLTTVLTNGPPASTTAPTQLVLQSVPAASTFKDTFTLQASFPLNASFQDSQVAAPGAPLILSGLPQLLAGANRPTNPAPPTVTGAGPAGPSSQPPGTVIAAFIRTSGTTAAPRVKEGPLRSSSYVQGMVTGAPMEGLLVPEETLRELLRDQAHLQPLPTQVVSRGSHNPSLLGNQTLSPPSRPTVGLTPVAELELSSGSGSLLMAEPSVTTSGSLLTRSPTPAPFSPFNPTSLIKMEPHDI
Chain of SPIB (Q01892 whole entry): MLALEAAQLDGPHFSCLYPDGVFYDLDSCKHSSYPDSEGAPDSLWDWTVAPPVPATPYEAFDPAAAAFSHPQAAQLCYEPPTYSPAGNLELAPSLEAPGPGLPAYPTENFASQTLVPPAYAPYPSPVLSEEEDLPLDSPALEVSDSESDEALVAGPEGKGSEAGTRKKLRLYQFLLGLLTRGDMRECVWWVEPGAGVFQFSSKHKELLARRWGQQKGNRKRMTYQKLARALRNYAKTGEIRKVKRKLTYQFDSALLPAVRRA
Chain of ELF1 (P32519 whole entry): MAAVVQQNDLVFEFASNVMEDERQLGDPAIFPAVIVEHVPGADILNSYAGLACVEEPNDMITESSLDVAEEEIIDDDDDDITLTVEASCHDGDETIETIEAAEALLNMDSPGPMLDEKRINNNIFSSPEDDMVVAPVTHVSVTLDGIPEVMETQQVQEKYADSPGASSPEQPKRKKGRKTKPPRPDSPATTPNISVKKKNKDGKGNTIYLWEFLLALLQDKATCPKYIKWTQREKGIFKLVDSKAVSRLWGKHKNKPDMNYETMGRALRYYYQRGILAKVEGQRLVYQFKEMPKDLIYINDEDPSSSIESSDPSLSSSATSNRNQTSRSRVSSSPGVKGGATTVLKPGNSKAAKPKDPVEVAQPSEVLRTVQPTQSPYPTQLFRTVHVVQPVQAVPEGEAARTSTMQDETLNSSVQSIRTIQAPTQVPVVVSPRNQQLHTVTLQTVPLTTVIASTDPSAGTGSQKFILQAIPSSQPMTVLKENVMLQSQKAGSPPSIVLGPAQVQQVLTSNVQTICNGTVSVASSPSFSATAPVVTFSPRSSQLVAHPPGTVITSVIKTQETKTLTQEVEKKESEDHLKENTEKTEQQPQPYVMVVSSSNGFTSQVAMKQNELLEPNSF
Chain of CRX (O43186 whole entry): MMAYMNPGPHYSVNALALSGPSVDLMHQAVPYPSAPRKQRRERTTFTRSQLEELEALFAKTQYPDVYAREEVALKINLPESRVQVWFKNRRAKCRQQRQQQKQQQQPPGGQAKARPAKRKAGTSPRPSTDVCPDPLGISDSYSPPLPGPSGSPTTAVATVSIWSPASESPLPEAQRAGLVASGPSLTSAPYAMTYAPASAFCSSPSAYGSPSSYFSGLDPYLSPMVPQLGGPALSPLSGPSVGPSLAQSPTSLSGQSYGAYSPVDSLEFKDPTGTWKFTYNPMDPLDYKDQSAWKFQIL

Sequence | binding signal (FLI1) | binding signal (ELK1) | binding signal (GABPA) | binding signal (ERG) | binding signal (ELF1) | binding signal (EHF) | binding signal (SPI1) | binding signal (SPIB) | binding signal (ELK3) | binding signal (FEV) | binding signal (ETV5) | binding signal (HSF1) | binding signal (ELF4) | binding signal (ELK4) | binding signal (ETV2) | binding signal (ELF3) | binding signal (ETV1) | binding signal (CRX)
CTGGCC | 1.22 fold enrichment (6-mer frequency, TF over GST control) | 1.13 fold enrichment (6-mer frequency, TF over GST control) | 1.19 fold enrichment (6-mer frequency, TF over GST control) | 1.29 fold enrichment (6-mer frequency, TF over GST control) | 1.23 fold enrichment (6-mer frequency, TF over GST control) | 1.13 fold enrichment (6-mer frequency, TF over GST control) | 1.28 fold enrichment (6-mer frequency, TF over GST control) | 1.18 fold enrichment (6-mer frequency, TF over GST control) | 1.06 fold enrichment (6-mer frequency, TF over GST control) | 1.13 fold enrichment (6-mer frequency, TF over GST control) | 1.19 fold enrichment (6-mer frequency, TF over GST control) | 1.01 fold enrichment (6-mer frequency, TF over GST control) | 1.2 fold enrichment (6-mer frequency, TF over GST control) | 1.35 fold enrichment (6-mer frequency, TF over GST control) | 1.04 fold enrichment (6-mer frequency, TF over GST control) | 1 fold enrichment (6-mer frequency, TF over GST control) | 1.15 fold enrichment (6-mer frequency, TF over GST control) | –
ATCGCT | 1.09 fold enrichment (6-mer frequency, TF over GST control) | 1.09 fold enrichment (6-mer frequency, TF over GST control) | 1.09 fold enrichment (6-mer frequency, TF over GST control) | 1.01 fold enrichment (6-mer frequency, TF over GST control) | 1.04 fold enrichment (6-mer frequency, TF over GST control) | 1.08 fold enrichment (6-mer frequency, TF over GST control) | 1.02 fold enrichment (6-mer frequency, TF over GST control) | 1.14 fold enrichment (6-mer frequency, TF over GST control) | 1.1 fold enrichment (6-mer frequency, TF over GST control) | 1.06 fold enrichment (6-mer frequency, TF over GST control) | 1.07 fold enrichment (6-mer frequency, TF over GST control) | 1.08 fold enrichment (6-mer frequency, TF over GST control) | 1.15 fold enrichment (6-mer frequency, TF over GST control) | 1.06 fold enrichment (6-mer frequency, TF over GST control) | – | 1.05 fold enrichment (6-mer frequency, TF over GST control) | 1.08 fold enrichment (6-mer frequency, TF over GST control) | 1.19 fold enrichment (6-mer frequency, TF over GST control)
